The text below walks through data of PubChem BioAssay (NCI).

Test systems include HCT-15 colon; SNB-75 CNS; SNB-19 CNS; U251 CNS; PC-3 prostate; UACC-62 melanoma; LOX IMVI melanoma; SK-MEL-28 melanoma; SK-MEL-2 melanoma; EKVX NSCLC; SN12C renal; UO-31 renal; TK-10 renal; ACHN renal; CAKI-1 renal; A498 renal; CCRF-CEM leukemia; MOLT-4 leukemia; SK-MEL-5 melanoma; HT29 colon.
Holding throughout (experiment): NCI-60 one-dose screen, 48 h (100 = growth as untreated, 0 = no growth, -100 = all killed)
Details in all cases: 10 µM unless noted

Structures are written as SMILES. Compounds without any hit were thinned out: in the full panel of roughly 83,000, 20% have a hit.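 Activity criterion: percent growth below 10, measured after cells in 96-well plates were exposed to a single compound concentration for 48 hours.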 Unmarked numbers belong to inactive results. Active and inactive are the calls of the source.

Take `CCN1C(=O)N(CC)C2C1NN=C1SCC(=O)N12` (configuration not stated): the growth in the assay on HCT-15 colon is 82%; in the assay with SNB-75 CNS, 85.8%; in the assay with SNB-19 CNS, 97%; in the assay with U251 CNS, 107%; with PC-3 prostate it was 94%; with UACC-62 melanoma it was 85.8%. For the same compound, the growth is 107% in the assay with LOX IMVI melanoma; 96.6% in the assay on SK-MEL-28 melanoma; 106% in the assay on SK-MEL-2 melanoma; 86.8% in the assay on EKVX NSCLC; 78.9% in the assay with SN12C renal; 58.8% in the assay with UO-31 renal. Further, the growth is 104% with TK-10 renal; 84.2% with ACHN renal; 89.2% in the assay with CAKI-1 renal; 112% in the assay with A498 renal; 40% with CCRF-CEM leukemia; 57.2% in the assay with MOLT-4 leukemia.
Turning to `O=C(NCc1ccccc1O)c1cccc2ccccc12`, the growth in the assay with HCT-15 colon was 68.9%; in the assay with SNB-75 CNS, 66.5%; in the assay on SNB-19 CNS it was 69.3%; with U251 CNS, 81.6%; in the assay with PC-3 prostate, 52.5%; with SK-MEL-5 melanoma it was 60.1%. Also, the growth in the assay with UACC-62 melanoma was 37.9%; with LOX IMVI melanoma, 79.6%; in the assay on SK-MEL-28 melanoma, 71.5%; with SK-MEL-2 melanoma, 86.4%; in the assay with EKVX NSCLC, 82.1%; in the assay with UO-31 renal, 51.5%. The growth in the assay with TK-10 renal is 98.5%; with ACHN renal, 72.4%; in the assay with CAKI-1 renal it was 91.9%; in the assay on CCRF-CEM leukemia, 101%; with MOLT-4 leukemia, 79%.
Regarding `CN(C)c1ccc(/C=C/C(=O)c2ccc(Nc3nc(Nc4ccc(F)cc4)nc(Nc4ccc(Cl)cc4)n3)cc2)cc1`, the growth with HCT-15 colon is 57%; in the assay with HT29 colon it was 60.7%; in the assay with SNB-19 CNS, 92.7%; with PC-3 prostate, 57.2%; in the assay with SK-MEL-5 melanoma, 50.2%; in the assay with UACC-62 melanoma it was 75.2%. Moreover, the growth with LOX IMVI melanoma was 75.6%; with SK-MEL-28 melanoma, 74.3%; in the assay on SK-MEL-2 melanoma, 52.6%; in the assay on EKVX NSCLC, 67.2%; in the assay on SN12C renal it was 101%; in the assay with UO-31 renal, 59.2%. The growth was 97.9% in the assay with TK-10 renal; 75.3% with ACHN renal; 70.9% in the assay on CAKI-1 renal; 83.4% with A498 renal; 4.13% (active) in the assay with CCRF-CEM leukemia; -3.06% (active) in the assay with MOLT-4 leukemia.
Take `COc1cc(Nc2ncccc2NC(=O)c2cn(Cc3cccc(Oc4ccccc4)c3)nn2)cc(OC)c1`: the growth is 68.7% in the assay on HCT-15 colon; 79.9% in the assay on SNB-75 CNS; 79.6% in the assay on SNB-19 CNS; 80.2% with U251 CNS; 66.5% in the assay on PC-3 prostate; 60% in the assay with SK-MEL-5 melanoma. Also, the growth in the assay with UACC-62 melanoma is 65.5%; in the assay on LOX IMVI melanoma, 75.1%; in the assay with SK-MEL-28 melanoma it was 83.3%; with SK-MEL-2 melanoma it was 95.7%; in the assay on EKVX NSCLC it was 75%; in the assay on SN12C renal it was 84.2%. In addition, the growth in the assay on UO-31 renal was 50.7%; in the assay on TK-10 renal it was 100%; in the assay with ACHN renal, 86.1%; in the assay with CAKI-1 renal, 83.9%; in the assay on A498 renal, 76.2%; with CCRF-CEM leukemia, 84.5%. In addition, the growth with MOLT-4 leukemia is 59.6%.
On to `CC(O)c1ncc(/C=C2\SC(=S)N(Cc3ccccc3)C2=O)s1` (configuration not stated), for which the growth in the assay on HCT-15 colon was 97.4%; in the assay on SNB-75 CNS it was 102%; with SNB-19 CNS, 106%; with U251 CNS, 87.9%; with PC-3 prostate, 97.3%; with SK-MEL-5 melanoma, 93.7%. For the same compound, the growth in the assay with UACC-62 melanoma was 99.4%; with LOX IMVI melanoma, 92.7%; in the assay on SK-MEL-28 melanoma it was 92.2%; in the assay on SK-MEL-2 melanoma, 91%; in the assay with EKVX NSCLC it was 101%; in the assay on SN12C renal, 110%. The growth in the assay on UO-31 renal was 85.8%; in the assay with TK-10 renal, 33.7%; with ACHN renal it was 95.6%; in the assay with CAKI-1 renal, 93.4%; with A498 renal, 100%; with CCRF-CEM leukemia it was 98.6%. In addition, in the assay on MOLT-4 leukemia, the growth was 108%.
In the case of `COc1ccc(-c2cc(-c3ccc(OC)cc3)nc(NCCCNc3ccnc4cc(Cl)ccc34)n2)cc1`, the growth in the assay on HCT-15 colon was -77% (active); in the assay on SNB-75 CNS, 112%; in the assay with SNB-19 CNS it was 93.3%; in the assay on U251 CNS, 70.7%; in the assay with PC-3 prostate it was 61.5%; in the assay on SK-MEL-5 melanoma it was 22.7%. The growth is 91.8% in the assay with UACC-62 melanoma; -95% (active) in the assay with LOX IMVI melanoma; 37.5% in the assay with SK-MEL-28 melanoma; 83.9% in the assay on SK-MEL-2 melanoma; 80.4% with EKVX NSCLC; -62.3% (active) in the assay on SN12C renal. The growth is 48.9% with UO-31 renal; 127% in the assay on TK-10 renal; 96.2% in the assay on ACHN renal; 75.3% in the assay on CAKI-1 renal; 23.2% with A498 renal; 3.08% (active) with CCRF-CEM leukemia. Also, the growth in the assay with MOLT-4 leukemia was 1.68% (active).
For `O=C1c2cc3c(cc2-c2c1c1ccc(Cl)cc1c(=O)n2C[C@H](O)CO)OCO3`, the growth with HCT-15 colon was 4.59% (active); with SNB-75 CNS it was -9.59% (active); in the assay on SNB-19 CNS, 14.1%; with U251 CNS, 0.379% (active); in the assay on PC-3 prostate, 6.95% (active); in the assay with SK-MEL-5 melanoma, -96.6% (active). The growth in the assay with UACC-62 melanoma is -62% (active); in the assay on LOX IMVI melanoma, -31.9% (active); in the assay on SK-MEL-28 melanoma it was -6.11% (active); with SK-MEL-2 melanoma it was -9.57% (active); in the assay with EKVX NSCLC, 4.75% (active); in the assay on SN12C renal, 10.1%. In addition, the growth is -85.6% (active) with UO-31 renal; 14.6% in the assay on TK-10 renal; -72.2% (active) with ACHN renal; -35.3% (active) in the assay with CAKI-1 renal; -79.1% (active) with A498 renal; 9.33% (active) in the assay on CCRF-CEM leukemia. Further, the growth in the assay on MOLT-4 leukemia is -17.2% (active).
Regarding `COC(=O)c1ccc2c(c1)c1c(C)c3ccncc3c(C)c1n2C`, the growth is 18.6% in the assay on HCT-15 colon; 22% in the assay with SNB-75 CNS; 29% in the assay with SNB-19 CNS; 20.9% in the assay on U251 CNS; 31.8% with PC-3 prostate; 14.5% in the assay with SK-MEL-5 melanoma. For the same compound, the growth was 3.04% (active) with UACC-62 melanoma; 4.81% (active) in the assay with LOX IMVI melanoma; 35.4% in the assay with SK-MEL-28 melanoma; 13.9% in the assay with SK-MEL-2 melanoma; 34.3% with EKVX NSCLC; 36.1% with SN12C renal. The growth in the assay with UO-31 renal is 11.9%; with TK-10 renal, 32.7%; with ACHN renal, 14.8%; with CAKI-1 renal, 13%; in the assay with CCRF-CEM leukemia it was 30.4%; in the assay on MOLT-4 leukemia, 12.9%.
As to `CC(CN)[C@@H]1CC[C@]2(CO)CC[C@]3(C)[C@H](CC[C@@H]4[C@@]5(C)CCC(N)C(C)(C)[C@@H]5CC[C@]43C)[C@@H]12` (some centres not stated), the growth in the assay on HCT-15 colon is -75.4% (active); in the assay with SNB-75 CNS it was 52.2%; in the assay with SNB-19 CNS, 5.3% (active); in the assay with U251 CNS it was -88.4% (active); in the assay with PC-3 prostate, -76.2% (active); with SK-MEL-5 melanoma it was 57.5%. The growth with UACC-62 melanoma was 104%; in the assay with LOX IMVI melanoma, -72.1% (active); in the assay on SK-MEL-28 melanoma, -39.8% (active); with SK-MEL-2 melanoma it was 81.6%; in the assay on EKVX NSCLC, -44.7% (active); in the assay with SN12C renal it was 25.5%. Besides, the growth is 0.963% (active) in the assay on UO-31 renal; 57.7% in the assay on TK-10 renal; 17.7% in the assay with ACHN renal; 33.7% in the assay with CAKI-1 renal; 92.2% in the assay with A498 renal; -32.1% (active) with CCRF-CEM leukemia. In the assay with MOLT-4 leukemia, the growth is -35.1% (active).
`CO[C@H](C(=O)[C@@H](O)[C@@H](C)O)[C@@H]1Cc2cc3cc(O[C@H]4C[C@@H](O[C@H]5C[C@@H](O)[C@H](O)C(C)O5)[C@H](O)C(C)O4)c(C)c(O)c3c(O)c2C(=O)[C@H]1O[C@H]1C[C@@H](O[C@H]2C[C@@H](O[C@H]3C[C@@H](OC)[C@H](O)C(C)O3)[C@@H](O)C(C)O2)C(O)(O)C(C)O1` (some centres not stated): the growth in the assay with HCT-15 colon is 34.2%; with SNB-75 CNS, -41.6% (active); in the assay on SNB-19 CNS it was 11.8%; in the assay on PC-3 prostate, 19.4%; in the assay with SK-MEL-5 melanoma it was -51.5% (active); in the assay on UACC-62 melanoma, -43.5% (active). For the same compound, the growth is 3.54% (active) with LOX IMVI melanoma; -15.5% (active) with SK-MEL-28 melanoma; -79.2% (active) with SK-MEL-2 melanoma; 18% in the assay with EKVX NSCLC; 8.08% (active) in the assay with SN12C renal; 3.17% (active) in the assay on UO-31 renal. The growth in the assay on TK-10 renal is 12.1%; with ACHN renal, 0.683% (active); with CAKI-1 renal, 6.9% (active); with A498 renal, -35.7% (active); in the assay on CCRF-CEM leukemia, 34.2%; in the assay with MOLT-4 leukemia, 18%.
Turning to `Cc1c2cc[nH]c(=O)c2c(C)c2c1[nH]c1ccc(OC(=O)c3ccccc3)cc12`, the growth with HCT-15 colon is 27.9%; with SNB-75 CNS it was 39.9%; in the assay on SNB-19 CNS, 45%; in the assay on U251 CNS it was 29.2%; in the assay on PC-3 prostate, 35.9%; with UACC-62 melanoma, 28.5%. In addition, the growth is 13.7% with LOX IMVI melanoma; 25.2% with SK-MEL-28 melanoma; 23.7% in the assay on SK-MEL-2 melanoma; 19.7% with EKVX NSCLC; 32.3% with SN12C renal; 12.9% in the assay on UO-31 renal. The growth with TK-10 renal is 34%; in the assay with ACHN renal it was -9.28% (active); in the assay on CAKI-1 renal, 29.1%; with A498 renal, 61.2%; with CCRF-CEM leukemia, 29.4%; in the assay with MOLT-4 leukemia, 6.99% (active).
